Inconclusive results are not listed. Entries that show only a call come without a potency. Calls of active or inactive are those of the source. Calls come from the whole dose curve. Peptide text beside a SMILES is read from it.
Biological target: Beta-2 adrenergic receptor (Homo sapiens) (UniProt P07550)
Assay: Adrenergic beta2 receptor (ADRB2) small molecule agonists, cell-based qHTS assay (AID 1963593);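 note: CHO cells stably overexpressing human ADRB2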
Method in brief: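 CHO cells stably over-expressing ADRB2 were plated overnight at 37C, then dosed with compounds plus a stimulation mix containing 100uM IBMX and 25uM Ro-20-1724 for 0.5hr at room temperature. cAMP was measured by HTRF competition, 1hr.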

Chain of Beta-2 adrenergic receptor (Homo sapiens) (P07550 whole entry, looked up): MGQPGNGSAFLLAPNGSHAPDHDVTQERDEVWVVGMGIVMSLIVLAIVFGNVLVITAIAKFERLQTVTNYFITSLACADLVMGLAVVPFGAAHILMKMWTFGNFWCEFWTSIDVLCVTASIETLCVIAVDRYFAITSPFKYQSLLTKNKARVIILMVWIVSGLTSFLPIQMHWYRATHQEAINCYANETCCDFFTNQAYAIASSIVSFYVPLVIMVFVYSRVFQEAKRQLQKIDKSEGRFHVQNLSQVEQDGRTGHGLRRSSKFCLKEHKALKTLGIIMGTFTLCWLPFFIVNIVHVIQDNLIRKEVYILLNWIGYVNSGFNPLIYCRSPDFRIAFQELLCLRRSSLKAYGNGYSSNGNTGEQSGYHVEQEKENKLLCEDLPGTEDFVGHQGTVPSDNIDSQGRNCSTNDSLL

| SMILES | Potency |
| --- | --- |
| c1ccc2[nH]cnc2c1 | inactive |
| OCc1ccc(Cl)cc1Cl | inactive |
| O=C(O)c1cccc([N+](=O)[O-])c1 | inactive |
| Cc1ncc([N+](=O)[O-])n1C | inactive |
| Cc1ccc(C)c(S(=O)(=O)O)c1 | inactive |
| COC(=O)[C@H](Cc1ccccc1)NC(=O)[C@@H](N)CC(=O)O (H-Asp-Phe-OMe) | inactive |
| CC(=O)OC(C)C | inactive |
| CC(=O)[C@H]1CC[C@H]2[C@@H]3CC=C4C[C@@H](O)CC[C@]4(C)[C@H]3CC[C@]12C | inactive |
| O=C(O)Cc1c[nH]c2ccccc12 | inactive |
| Cc1ccc2c(c1)C(=O)OC2=O | inactive |
| Nc1ncnc2nc[nH]c12 | inactive |
| C=CCNCC=C | inactive |
| c1ccc2[nH]ccc2c1 | inactive |
| O=C(O)C1=NN(c2ccc(S(=O)(=O)O)cc2)C(=O)C1 | inactive |
| NS(=O)(=O)c1cc2c(cc1Cl)NC=NS2(=O)=O | inactive |
| C1N2CN3CN1CN(C2)C3 | inactive |
| CC(C)=CCC/C(C)=C/C=O | inactive |
| COc1ccccc1[N+](=O)[O-] | inactive |
| O=[N+]([O-])C(CO)(CO)CO | inactive |
| COc1cc(C=O)ccc1O | inactive |
| O=C(O)CCCCCCCC(=O)O | inactive |
| Cc1ccccc1Cl | inactive |

| SMILES | Potency |
| --- | --- |
| O=C1C(N(CO)C(=O)NCO)N(CO)C(=O)N1CO (stereo not drawn) | inactive |
| C=CCOC(=O)C(=C)C | inactive |
| Clc1ccc(Sc2cc(Cl)c(Cl)cc2Cl)cc1 | inactive |
| CCc1ccc(O)cc1 | inactive |
| O=[N+]([O-])c1ccccc1C(F)(F)F | inactive |
| OCc1cccc(Oc2ccccc2)c1 | inactive |
| O=S(=O)(O)c1ccc2ccccc2c1 | inactive |
| CCCCOC(=O)COc1ccc(Cl)cc1Cl | inactive |
| C=C(C)C(N)=O | inactive |
| CCc1ccccc1CC | inactive |
| CCN1CCCC1=O | inactive |
| CCc1cccc(CC)c1N | inactive |
| Clc1cc(Cl)c(Cl)cc1Cl | inactive |
| O=S1(=O)CC=CC1 | inactive |
| CC1(C)OC(=O)NC1=O | inactive |
| C/C=C/c1ccc(OCC)c(O)c1 | inactive |
| CCCCC(CC)COC(=O)/C=C/c1ccc(OC)cc1 (stereo not drawn) | inactive |
| C=C(C)C(=O)O | inactive |
| CC(=O)OCCC(C)C | inactive |
| O=C(O)CC(O)C(=O)O (stereo not drawn) | inactive |
| OCCOCCOCCOCCO | inactive |
| CCC(O)OC(O)CC (stereo not drawn) | inactive |

| SMILES | Potency |
| --- | --- |
| CC(C)OP(=O)(CP(=O)(OC(C)C)OC(C)C)OC(C)C | inactive |
| O=C(O)CCCC(=O)O | inactive |
| Nc1ccccc1[N+](=O)[O-] | inactive |
| O=C(O)CCCCC(=O)O | inactive |
| CCCCCCC=O | inactive |
| CC(=O)N[C@@H](CS)C(=O)O | inactive |
| NCCN | inactive |
| Cc1c(C(N)=O)cc([N+](=O)[O-])cc1[N+](=O)[O-] | inactive |
| CC(=O)CCc1ccccc1 | inactive |
| C=CC(=O)OCCCCCCCC(C)C | inactive |
| CCC[C@H](N[C@@H](C)C(=O)N1[C@H](C(=O)O)C[C@@H]2CCCC[C@@H]21)C(=O)OCC | inactive |
| Cc1cc(C)c(O)c(C)c1 | inactive |
| c1ccc(Oc2ccccc2)cc1 | inactive |
| COCCCN | inactive |
| CCc1cccc(C)c1N | inactive |
| Cc1cc(C)c(C)cc1C | inactive |
| CCC(O)OCCCOC (stereo not drawn) | inactive |
| CN1C(=O)CC[C@H]1c1cccnc1 | inactive |
| NC(N)=S | inactive |
| CCCCCCCCCCCCCCCC(=O)O | inactive |
| CC(=O)OCCOC(C)=O | inactive |
| C=C[Si](OCCOC)(OCCOC)OCCOC | inactive |

| SMILES | Potency |
| --- | --- |
| Cc1ccccc1C=O | inactive |
| CC1(C)NC(=O)NC1=O | inactive |
| C=C(C)C(=O)OCC(C)C | inactive |
| Cc1ccc(C(C)C)cc1 | inactive |
| CCCCOCCOCCOC(C)=O | inactive |
| FC(F)(F)c1ccc(Cl)c(Cl)c1 | inactive |
| C[Si](C)(C)N[Si](C)(C)C | inactive |
| CCCCCCCCCC | inactive |
| CC(=O)OC/C=C(\C)CCC=C(C)C | inactive |
| O=C(O)c1ccc(C(=O)O)cc1 | inactive |
| CCCCC(=O)O | inactive |
| CC(CCl)OP(=O)(OC(C)CCl)OC(C)CCl (stereo not drawn) | inactive |
| c1ccc2cc3c(ccc4ccccc43)cc2c1 | inactive |
| Cc1cc(=O)[nH]c(C(C)C)n1 | inactive |
| CC(=O)Nc1ccc(CC(=O)O)cc1 | inactive |
| Cc1cc(=O)oc2cc(O)ccc12 | inactive |
| CCCCCC/C=C/CCCCCCCC(=O)O | inactive |
| Cc1ccc(S(=O)(=O)O)cc1C | inactive |
| O=C1C(c2[nH]c3ccccc3c2O)=Nc2ccccc21 | inactive |
| c1ccc2cc3ccccc3cc2c1 | inactive |
| CCCCOCCOC(=O)c1ccccc1C(=O)OCCOCCCC | inactive |
| CCCCCCCC(=O)OCC(COC(=O)CCCCCCC)OC(=O)CCCCCCC | inactive |

From PubChem BioAssay (Tox21)
